Results taken from PubChem BioAssay AID689 (Sanford-Burnham Center for Chemical Genomics, 2007).
Among all 62,000 compounds or so, about 80 (0.1%) were called active. No rule for the calls is given here. The list is a sample of the results. Entries with a potency or affinity are not part of this list.

Target: Ephrin type-A receptor 4 (Mus musculus) (UniProt Q03137)
Assay: EphA4 ligand-binding antagonists – biochemical, colorimetric, mouse EphA4, primary screen (AID 689)
Details: EphA4-AP binding to KYL peptide, pNPP A405, at 10 µM, active compounds read high

Ephrin type-A receptor 4 (Mus musculus), sequence (Q03137 whole entry, looked up): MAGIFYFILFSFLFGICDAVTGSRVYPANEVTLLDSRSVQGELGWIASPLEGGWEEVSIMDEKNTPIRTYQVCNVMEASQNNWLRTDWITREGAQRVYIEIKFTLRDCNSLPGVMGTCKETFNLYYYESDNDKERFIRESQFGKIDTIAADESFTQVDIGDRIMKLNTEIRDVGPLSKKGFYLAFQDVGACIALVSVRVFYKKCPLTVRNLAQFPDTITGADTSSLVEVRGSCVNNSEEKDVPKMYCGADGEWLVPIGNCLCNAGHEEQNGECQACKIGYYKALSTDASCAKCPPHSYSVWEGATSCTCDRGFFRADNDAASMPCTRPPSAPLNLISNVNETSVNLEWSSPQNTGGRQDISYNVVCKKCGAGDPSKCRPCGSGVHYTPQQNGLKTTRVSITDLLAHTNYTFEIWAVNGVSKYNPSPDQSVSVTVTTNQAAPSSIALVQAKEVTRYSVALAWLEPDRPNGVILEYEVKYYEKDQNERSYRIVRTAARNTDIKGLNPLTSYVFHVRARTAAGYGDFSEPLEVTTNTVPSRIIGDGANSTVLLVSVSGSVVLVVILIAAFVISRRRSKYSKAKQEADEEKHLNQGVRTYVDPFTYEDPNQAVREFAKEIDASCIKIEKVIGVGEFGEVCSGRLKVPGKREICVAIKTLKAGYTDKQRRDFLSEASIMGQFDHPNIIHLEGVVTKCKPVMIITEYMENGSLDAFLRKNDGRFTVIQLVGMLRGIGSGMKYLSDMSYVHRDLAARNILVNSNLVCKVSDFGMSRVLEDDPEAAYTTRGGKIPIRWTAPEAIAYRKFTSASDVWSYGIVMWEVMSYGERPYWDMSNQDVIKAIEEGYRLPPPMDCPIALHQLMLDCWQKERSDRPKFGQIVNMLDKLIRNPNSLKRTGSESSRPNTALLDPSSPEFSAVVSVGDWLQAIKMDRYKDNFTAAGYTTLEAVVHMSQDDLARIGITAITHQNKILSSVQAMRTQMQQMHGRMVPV

inhibition, inactive:
Oc1c(/C=N/c2ncn[nH]2)ccc2ccccc12 -0.6%
O=c1oc2ccccc2c(O)c1/C=N/c1ccccn1 -4.8%
Cc1ccc(CNC(=O)C2CCCCC2C(=O)O)cc1 (stereo not given) -8.9%
COc1cc(C(=O)Nc2c(-c3ccccc3)c3cc(Br)ccc3[nH]c2=O)cc(OC)c1OC -0.5% [this sample at 5 µg/mL]
COc1ccc(OC)c(NC(=O)Cn2c(-c3ccc(Cl)cc3)noc2=O)c1 -3.5%
CCCC(=O)N1CCN(c2ccc(NC(=O)c3ccccc3)cc2)CC1 -0.5%
COc1ccc(NC(=O)CN2C(=O)C(C)Oc3ccccc32)cc1 (stereo not given) -3%
O=CNCCCc1nc2ccccc2n1Cc1ccccc1 7.7%
CCn1c2ccccc2c2nc3cc(S(=O)(=O)N4CCOCC4)ccc3nc21 32.3%
O=[N+]([O-])c1cccc(S(=O)(=O)N2CCOCC2)c1 2.9% [this sample at 5 µg/mL]
O=C(NCc1ccccc1)c1ccc2nccnc2c1 -12.5%
O=C(NC1CCCC1)c1ccc2nc(-c3ccco3)c(-c3ccco3)nc2c1 18.8%
COc1ccc(CCNC(=O)c2ccc3nc(-c4ccco4)c(-c4ccco4)nc3c2)cc1OC 24.1%
O=C(NCc1ccccc1)c1cccc(NC(=O)c2ccco2)c1 -2.1%
CCOC(=O)N1CCC(NC(=O)c2cc(C)c3c(C)nn(-c4ccccc4)c3n2)CC1 -3.2%
COc1c(Cl)cc(C(=O)Nc2cccc3ccccc23)cc1Cl -13.9% [this sample at 5 µg/mL]
CCc1nc(SCc2nc3ccccc3[nH]2)c2oc3ccccc3c2n1 12.7%
Cc1sc(NC(=O)CN(C)C2CCCCC2)nc1-c1ccc2c(c1)CCN2S(=O)(=O)c1ccccc1 -7%
O=C(Cc1ccc(F)cc1)Nc1ccccc1Br -10% [this sample at 5 µg/mL]
CCOC(=O)c1c(C)oc2ccc(OC(=O)c3ccccc3OC)cc12 -1% [this sample at 5 µg/mL]
CCOC(=O)c1cc(OC(=O)c2ccccc2)n(-c2ccccc2)n1 0.3%
Cc1onc(-c2ccccc2Cl)c1C(=O)Nc1ccccc1N1CCOCC1 4%
Cc1nn(-c2ccc(Cl)cc2)c2sc(C(=O)N3CCN(C(=O)c4ccco4)CC3)cc12 -24.1%
CCCCc1nnc(SCc2ccc(OCC)cc2)n1N -2.2%
COc1cc2[nH]c3c(N4CCC(C(N)=O)CC4)ncnc3c2cc1OC -14.4%
CSc1nc(N(C)CCO)c2sc3nc(-c4ccco4)c4c(c3c2n1)CCC4 46.9%
CSc1nc(N2CCN(CCO)CC2)c2sc3nc(-c4ccco4)c4c(c3c2n1)CCC4 -2.2%
CCSc1ncnc2c1sc1nc(-c3ccco3)c3c(c12)CC(C)(C)OC3 -1.2%
CSc1nc(NCc2ccco2)c2sc3nc(C(C)C)c4c(c3c2n1)CC(C)(C)OC4 -8.5%
COC(=O)c1c(C)oc2ccc(OCc3ccccc3Br)cc12 -1.2% [this sample at 5 µg/mL]
CC1CCN(c2cc(N3CCOCC3)c([N+](=O)[O-])cc2F)CC1 17.1%
CCCCn1c2nc3ccccc3nc2c2c(=O)n(CCC)cnc21 -2.2%
CCCCCn1c(N)c(C#N)c2nc3ccccc3nc21 0.7%
c1ccc(-c2nc(-n3nc4ccccc4n3)nc3ccccc23)cc1 -3.4%
CCCCCn1c2nc3ccccc3nc2c2c(=O)n(CC(C)C)cnc21 -9.1%
CCCCn1c2nc3ccccc3nc2c2c(=O)n(C(C)CC)cnc21 (stereo not given) 0.6%
CCCn1cnc2c(c1=O)c1nc3ccccc3nc1n2CCc1ccccc1 -9.5%
CCCn1nc(NS(=O)(=O)c2ccccc2)c2cc3ccccc3nc21 -10.6%
Cn1nc(-c2ccccc2)c2nc3ccccc3nc21 45.4%
COc1cc(NC(=O)c2cnn3c2NC(c2ccc(Br)cc2)CC3C(F)(F)F)cc(OC)c1OC (stereo not given) -4.6% [this sample at 5 µg/mL]
COc1ccc(-c2c(C(C)=O)c(C)nc3sc4c(c23)NC(c2ccccc2)NC4=O)cc1 (stereo not given) -23.5%
CC1(C)CC(=O)C2=C(C1)N(Cc1ccco1)C(=O)NC2(C(F)(F)F)C(F)(F)F -8.1%
Oc1ccc(N2CCN(c3ncnc4sc5c(c34)CCC5)CC2)cc1 -17.1%
COc1ccccc1CNC(=O)c1oc2ccc(S(=O)(=O)N3CCCC3)cc2c1C 2.1%
Cc1[nH]n(CCC#N)c(=O)c1CC(=O)N1CCN(c2ccccc2)CC1 -10.6%
O=C(Nc1ccc2nn(-c3ccccc3)nc2c1)c1ccc(Cl)c([N+](=O)[O-])c1 -18.3% [this sample at 5 µg/mL]
CCOC(=O)C(C)(C)C(=O)C(C)(C)C(O)c1ccccn1 (stereo not given) -7.7%
CC(C)Cn1c(N)c(C(=O)CSc2nnnn2C)c(=O)n(C)c1=O -12%
Cc1cc2ccccc2n1CCNC(=O)C1CCCC1 0.5%
Cc1ccc(S(=O)(=O)NCCn2c(C)cc3ccccc32)cc1 13.5%
CCOc1ccc(NS(=O)(=O)c2ccc(OC)c(C)c2)cc1 -20.6%
O=C(Nc1nc(-c2ccccc2)c(-c2ccccc2)s1)c1ccc(S(=O)(=O)N2CCCC2)cc1 8.7% [this sample at 5 µg/mL]
Cc1ocnc1C(=O)Nc1ccc(Cl)cc1 -10.1%
CC(=O)C12c3ccccc3C(c3ccccc31)C1C(=O)NC(=O)C12 (stereo not given) -14.2% [this sample at 5 µg/mL]
CCOc1ccc(N(CC(=O)Nc2ccc(Br)cc2)S(=O)(=O)c2ccc(SC)cc2)cc1 -3.8% [this sample at 5 µg/mL]
